An excerpt weighted towards active compounds, which were near 2.5% of everything screened.
LEDGF integ inh – blocks HIV-1 LEDGF/p75-dependent DNA integration | AID 743269 | inhibition, % at 3.7 µM | TR-FRET IN-LEDGF/p75 DNA integration, Eu/Cy5 | 370,000 compounds, 0.64% hits;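 active = inhibition above the screen-wide mean plus 3 SD, cut at about 13% in these data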;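 also: signal is the Cy5 over europium emission ratio at 671 and 618 nm; 0% = plate median of compound wells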
PRMT1 FP inh – blocks human protein arginine methyltransferase 1; 370,000 compounds, 1.3% hits; recombinant PRMT1, activity-based probe fluorescence polarization; inhibition, % at 2.79 µM;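 active = inhibition above about 21% made by adding two undisclosed values, limit read from the data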
UHRF1 binding – human UHRF1 methylated DNA binding inhibitors; AID 687016; UHRF1 binding to methylated oligo, TR-FRET; Q96T88; inhibition, % at 4.4 µM; 370,000 compounds, 0.75% hits; in the data active = inhibition above about 21%;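 also: UHRF1 SRA domain binding a hemimethylated CpG hairpin DNA probe; 0% = median of test compound wells and 100% = reference inhibitor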
Target sequence (Q96T88 whole entry, looked up, the tested form may be a part): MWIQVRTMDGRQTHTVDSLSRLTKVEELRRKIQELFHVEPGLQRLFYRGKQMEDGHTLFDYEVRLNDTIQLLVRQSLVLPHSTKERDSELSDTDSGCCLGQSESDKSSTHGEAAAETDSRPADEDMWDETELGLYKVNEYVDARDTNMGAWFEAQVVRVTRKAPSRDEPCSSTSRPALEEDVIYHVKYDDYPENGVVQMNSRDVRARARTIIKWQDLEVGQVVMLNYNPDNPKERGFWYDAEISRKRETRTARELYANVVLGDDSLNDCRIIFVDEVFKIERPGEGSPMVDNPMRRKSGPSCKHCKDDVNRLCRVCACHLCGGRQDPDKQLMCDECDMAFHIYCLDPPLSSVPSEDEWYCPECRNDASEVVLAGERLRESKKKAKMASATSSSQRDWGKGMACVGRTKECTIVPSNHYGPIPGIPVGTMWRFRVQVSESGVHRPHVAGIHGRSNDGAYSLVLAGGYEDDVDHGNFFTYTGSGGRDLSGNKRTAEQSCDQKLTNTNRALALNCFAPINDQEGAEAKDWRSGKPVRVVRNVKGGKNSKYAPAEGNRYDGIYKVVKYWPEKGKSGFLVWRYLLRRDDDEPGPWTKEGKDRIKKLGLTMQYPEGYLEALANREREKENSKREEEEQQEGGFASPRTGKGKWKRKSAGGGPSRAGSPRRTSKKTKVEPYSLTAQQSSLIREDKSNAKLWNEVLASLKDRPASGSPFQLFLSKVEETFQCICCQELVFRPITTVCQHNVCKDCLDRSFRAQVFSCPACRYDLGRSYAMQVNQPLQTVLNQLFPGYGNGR
MBD2 inh – inhibitors of human MBD2 binding to methylated oligonucleotide | Q9UBB5 | TR-FRET | inhibition, % at 4.4 µM | 370,000 compounds, 0.31% hits | AID 686964; in the data active = inhibition above about 13%
IN multimer up – HIV-1 integrase multimerization activation, counter-screen; activation, % at 7.7 µM; TR-FRET HIV-1 integrase multimerization, biochemical; 2,000 compounds, 17% hits; shares compounds with LEDGF integ inh; AID 1053131; in the data active = activation above about 8.9%
TRFRET interf – TR-FRET optical interference, LEDGF/p75 integration counter-screen; AID 1053135; 2,000 tested, under 10 active; shares compounds with LEDGF integ inh; TR-FRET optical interference counterscreen, HIV-1 IN multimerization; inhibition, % at 7.7 µM;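 active = inhibition above the mean over all tested compounds plus 3 SD, which no compound reached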;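 also: 0% = integrase with antibodies and DMSO and 100% = antibodies without integrase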
LEDGF integ conf – confirmation of HIV-1 LEDGF/p75-dependent integration inhibitors; shares compounds with LEDGF integ inh; TR-FRET LEDGF/p75-dependent HIV-1 integration, biochemical; inhibition, % at 3.7 µM; 2,000 compounds, 36% hits; AID 1053136; in the data active = inhibition above about 14%
* hit, by the source's call; · = no result shown.

SMILES | LEDGF integ inh | PRMT1 FP inh | UHRF1 binding | MBD2 inh | IN multimer up | TRFRET interf | LEDGF integ conf
COc1cc(NC(=O)c2cccc3c(-c4cnn(C)c4)coc23)cc(OC)c1OC | 0.5 | -0.6 | -0.4 | 0.7 | · | · | ·
O=C1COc2ccc(C(=O)c3ccccc3)cc2CN1 | 50.0* | -0.7 | -2.7 | -6.0 | -2.1 | 10.7 | 0.7
CCOc1ccc(C2(C)CC(=O)N(C)C2=O)cc1 (configuration not stated) | -4.1 | -3.9 | -1.7 | 0.8 | · | · | ·
CC(C)NC(=O)N(C)C[C@H]1Oc2c(NS(=O)(=O)c3ccccc3)cccc2C(=O)N([C@H](C)CO)C[C@@H]1C | 34.6* | -2.1 | -3.2 | -1.8 | 1.1 | -3.9 | 0.8
CCOc1ccc(NC(=O)CN2C(=O)COc3ccccc32)cc1 | 1.7 | -2.1 | -2.3 | 4.1 | · | · | ·
CCOc1ccc(N(CC(=O)NC2CCCC2)S(=O)(=O)c2c(C)[nH]c(=O)[nH]c2=O)cc1 | 51.4* | -5.5 | 2.2 | -2.4 | 0.6 | -2.2 | -9.2
Oc1ccc(Cl)cc1CNc1cccc2cccnc12 | 36.7* | 6.5 | -0.8 | -16.8 | -0.2 | 0.5 | 5.3
O=C(/C=C/c1ccc(Br)cc1)N1CCN(c2cccc(C(F)(F)F)c2)CC1 | 2.7 | -3.8 | 1.8 | -1.8 | · | · | ·
N#CC1=C2SCN(Cc3ccco3)CN2C(=O)CC1c1cccc2ccccc12 (configuration not stated) | 54.5* | 30.2* | -3.4 | -1.4 | 4.8 | -24.1 | 3.1
CCSC1=NSC2=NC(=O)/C(=C\c3coc4ccccc4c3=O)C(=N)N12 | 0.0 | 7.4 | -6.3 | 0.1 | · | · | ·
CCc1c(O)nc(SCC(=O)Nc2ccc(OC)cc2)n(C2CCCCC2)c1=O | 2.2 | 11.5 | 0.8 | 4.0 | · | · | ·
Cc1cc(-c2csc(NC(=O)c3ccc(=O)[nH]c3)n2)c(C)n1Cc1ccco1 | 62.6* | 7.5 | 8.9 | 10.5 | 11.4* | -57.5 | 42.9*
CC(C)C(=O)Nc1c(-c2cccc(Cl)c2)c(=O)c2ccccc2n1C | -1.6 | 2.3 | 0.6 | -4.8 | · | · | ·
O=C(NC1=C(NC2CCS(=O)(=O)C2)C(=O)c2ccccc2C1=O)c1ccccc1 (configuration not stated) | 24.8* | 0.0 | 10.1 | -6.0 | 1.2 | -4.3 | 41.5*
O=[N+]([O-])c1ccc(NCCCN2CCC(C(O)(c3ccccc3)c3ccccc3)CC2)cc1 | 3.6 | -0.2 | 5.3 | -6.7 | · | · | ·
Cc1cc(C)cc(NC(=O)Nc2cc(-c3ccccc3)nn2C)c1 | 2.7 | -3.9 | -3.5 | -1.4 | · | · | ·
S=c1[nH]nc(-c2ccncc2)n1/N=C/C=C/c1ccccc1 | -0.5 | 3.8 | 0.3 | -0.2 | · | · | ·
Cc1ccc(N(CC(=O)NC2CCCCC2)S(=O)(=O)c2c(C)noc2C)cc1 | 21.1* | 13.1 | 3.6 | 1.6 | 1.4 | -5.0 | -4.7
CCOc1nc(Nc2ccc(OC)cc2)nc(OCC)n1 | 1.2 | -3.6 | 9.8 | 2.7 | · | · | ·
CSc1ccc(/C=N\Nc2nncn2N)cc1 | 39.7* | 1.5 | 14.7 | 3.4 | -0.8 | 3.0 | -5.2
Oc1ccc2ccccc2c1C=Nc1ccc(N2CCOCC2)cc1 | 28.1* | 4.8 | -4.5 | -15.2 | 1.8 | -8.8 | -1.4
CCC(CC)C(=O)OCC(=O)NC12CC3CC(CC(C3)C1)C2 | 14.0* | 0.7 | 4.8 | -2.0 | -2.1 | 10.4 | 6.3
C/C(=C\C(=O)c1ccccc1)Nc1ccc(O)cc1 | 20.5* | 30.7* | 0.9 | -6.3 | 2.8 | -13.8 | 0.5
NC(=O)C1CCN(C(=O)CCSCc2ccc(Cl)c(Cl)c2)CC1 | 4.7 | 3.0 | 1.0 | -5.8 | · | · | ·
CC1=C(C(=O)OCc2ccccc2)N2C(=O)[C@@H](NC(=O)COc3ccccc3)[C@H]2SC1 | -2.4 | -2.5 | -0.4 | -1.1 | · | · | ·
SMILES | LEDGF integ inh | PRMT1 FP inh | UHRF1 binding | MBD2 inh | IN multimer up | TRFRET interf | LEDGF integ conf
COc1ccc(/C=C/C(=O)NNC(=O)c2cc(C)oc2C)cc1 | -4.3 | 4.0 | -2.4 | -0.5 | · | · | ·
CC(CCc1ccccc1)NC(=O)CN1CCc2ccccc2C1 (configuration not stated) | 14.7* | -4.8 | 22.4* | 2.5 | -1.9 | 6.7 | -7.4
O=C(NN1C(=O)/C(=C/c2ccc(O)c(O)c2)SC1=S)c1ccccc1 | 30.0* | 20.6 | -2.6 | -0.9 | 11.8* | -41.7 | 54.2*
Cc1cccc(Nc2nnc(SCC(=O)NC(=O)CN3CCCC3=O)s2)c1 | -0.6 | 0.1 | 4.1 | -1.2 | · | · | ·
CCOC(=O)C1(C)C=C(Nc2ccc(O)cc2)C(=O)N1c1ccc(O)cc1 (configuration not stated) | 14.3* | 32.5* | 5.3 | -5.6 | 7.6 | -38.5 | -6.2
CCOC(=O)CN(C(=O)COC(=O)C1(c2ccccc2)CC1)c1ccc(F)cc1 | 3.4 | -0.3 | 0.9 | 1.3 | · | · | ·
O=C(CSc1nccc2ccccc12)N1CCN(c2ccccn2)CC1 | 13.8* | 14.1 | -15.9 | -15.5 | 3.1 | -15.5 | -2.1
CCc1ccc(NC(=O)c2c(C(=O)Nc3ccccc3)sc3nc(C)cc(=O)n23)cc1 | -1.8 | 1.6 | 9.5 | 3.4 | · | · | ·
O=S1(=O)c2ccc(Br)cc2OC[C@@H](c2ccccc2)N1Cc1cn(Cc2ccccc2)nn1 | 3.2 | 1.8 | 16.3 | 3.8 | · | · | ·
CCOC(=O)c1ccc(NC(=O)c2nc[nH]c2C(=O)NC)cc1 | 18.3* | -1.8 | -1.5 | -5.0 | 0.0 | 0.2 | -0.7
CCCN(CC1CC1)C(=S)NC(=O)c1cc(Br)ccc1Cl | 16.6* | -2.0 | -5.7 | -6.9 | -0.4 | 1.9 | 9.5
CSc1ccc(/C=N/NC(=O)c2ccc(-n3cnnn3)cc2)cc1 | 2.3 | -1.2 | -4.3 | 3.3 | · | · | ·
COc1ccc(CC(=O)NNC(=O)COc2ccc(Cl)cc2C)cc1S(=O)(=O)N1CCOCC1 | -0.1 | -5.1 | -0.9 | 0.5 | · | · | ·
Cc1cc(C(=O)NP(=O)(N2CCOCC2)N2CCOCC2)c(C)n1-c1ccc(N(C)C)cc1 | 4.1 | -1.0 | -2.7 | -7.9 | · | · | ·
C#CCNC(=O)C[C@H]1C[C@@]2(C(=O)OC)C(=C[C@H](C(C)(C)C)O[C@@H]2C)N(Cc2cccc3ccccc23)C1=O | -5.0 | -0.1 | 0.3 | 2.6 | · | · | ·
COc1ccccc1NS(=O)(=O)c1cccc(C(=O)NCc2ccncc2)c1 | -3.1 | -2.0 | 0.2 | 1.2 | · | · | ·
C[C@H](CO)N1C[C@H](C)[C@@H](CN(C)S(=O)(=O)c2cccs2)Oc2c(NC(=O)NC3CCCCC3)cccc2C1=O | 18.1* | -0.7 | 0.1 | -6.2 | 0.4 | -1.9 | 0.8
CC1CN(Cc2c(O)ccc3c(=O)c(-c4ccccc4)coc23)CC(C)O1 (configuration not stated) | -0.1 | -2.6 | -0.6 | -2.5 | · | · | ·
Cc1cccc(NC(=S)Nc2ccc(N3CCOCC3)cc2)c1C | 20.9* | 6.6 | 0.3 | -1.3 | -1.9 | 9.5 | 5.7
COc1cc(NC(=O)CN2CCCCCC2)cc(OC)c1 | 19.3* | -1.0 | -0.5 | -0.4 | 0.6 | -2.2 | -11.4
CCOc1ccc(OCC)c(NC(=O)C2CCCN(C(=O)c3ccc(Cl)cc3)C2)c1 (configuration not stated) | -5.2 | 1.1 | 0.0 | -2.1 | · | · | ·
COC1=C(NCc2ccc3c(c2)OCO3)C(=O)C(OC)=C(NCc2ccc3c(c2)OCO3)C1=O | 13.4* | -0.3 | -5.5 | -0.7 | -1.1 | 4.1 | 0.7
C/C(=C\C(=O)c1cccnc1)Nc1ccc(O)cc1 | 17.1* | 19.7 | -1.4 | -5.1 | 2.2 | -7.9 | -2.1
CC(C)(C)C1CCC(=O)N(CCSc2ccccc2)CC1 (configuration not stated) | 6.8 | 0.8 | 5.0 | -3.4 | · | · | ·

High-throughput results deposited in PubChem by The Scripps Research Institute Molecular Screening Center.
